PubChem BioAssay (Tox21)
Several values for one entry are separate records, joined by “and”; a condition that tells them apart may be missing. Identical values can stand only once. Inconclusive results are not listed. Where a call stands in place of a potency, no number is given. Some structures have more than one record in an assay (separate samples or runs), and their calls can disagree. Activity calls are given as the source filed them. Unless noted, the call rests on the fitted dose curve.

Key:
[1] = qHTS assay to identify small molecule antagonists of the sonic hedgehog signaling (Shh) pathway (AID 1259369); further: nearly all actives have a fitted effect of over 45% in size; further: potency means the concentration at half of the fitted maximal effect
Procedure, shortened: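 Cells are plated and held 4hr at 37 C, compounds (DMSO) are pinned in, conditioned medium is added to stimulate the pathway, and after 24hr luciferase reagent is added for 30min before luminescence is read.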

[2] = biological target: Estrogen receptor beta (Homo sapiens) (UniProt Q92731); experiment: qHTS assay to identify small molecule agonists of the estrogen receptor beta (ER-beta) signaling pathway (AID 1259377; active means well fitted activation curve with a large enough effect in the signal ratio in the repeat runs, not every such curve was filed as active; the % refers to the signal ratio; further: potency means the concentration at half of the fitted maximal effect)
Chain of Estrogen receptor beta (Homo sapiens) (Q92731 whole entry, looked up): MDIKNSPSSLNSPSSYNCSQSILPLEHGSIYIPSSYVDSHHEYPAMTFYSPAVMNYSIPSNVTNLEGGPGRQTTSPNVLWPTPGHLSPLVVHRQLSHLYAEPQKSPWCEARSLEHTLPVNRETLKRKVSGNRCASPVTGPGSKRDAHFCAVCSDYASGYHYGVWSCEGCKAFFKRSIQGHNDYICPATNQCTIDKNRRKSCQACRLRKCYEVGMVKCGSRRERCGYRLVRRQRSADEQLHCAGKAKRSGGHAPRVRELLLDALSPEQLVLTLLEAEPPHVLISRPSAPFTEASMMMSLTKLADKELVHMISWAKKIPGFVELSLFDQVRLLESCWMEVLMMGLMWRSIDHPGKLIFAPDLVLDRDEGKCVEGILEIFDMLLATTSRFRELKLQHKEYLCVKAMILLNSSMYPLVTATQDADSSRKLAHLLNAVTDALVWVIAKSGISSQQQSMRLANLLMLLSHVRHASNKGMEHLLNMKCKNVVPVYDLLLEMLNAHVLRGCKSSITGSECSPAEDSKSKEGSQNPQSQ
Procedure, shortened: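 Reporter cells (HEK293T, ER-beta-UAS-bla) receive compounds or DMSO after a 6 hr pre-incubation. They then incubate 16 hr at 37C/5% CO2, and fluorescence from LiveBLAzer B/G substrate is measured after 2 hours at room temperature.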

[3] = biological target: Estrogen receptor beta (Homo sapiens) (UniProt Q92731); experiment: qHTS assay to identify small molecule antagonists of the estrogen receptor beta (ER-beta) signaling pathway (AID 1259378; active means well fitted inhibition curve with a large enough effect in the signal ratio in the repeat runs, not every such curve was filed as active; the % refers to the signal ratio; further: potency means the concentration at half of the fitted maximal effect)
Procedure, shortened: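 Antagonist mode: compounds added to beta-lactamase reporter HEK293T ER-beta-UAS cells stimulated with E2 (1nM final), 16 hr at 37C. LiveBLAzer B/G FRET substrate, 2 hours room temperature, fluorescence read-out.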

[4] = qHTS assay to identify small molecule agonists of the estrogen receptor beta (ER-beta) signaling pathway - cell viability counter screen (AID 1259380; active means well fitted curve in the direction sought with a large enough effect in the repeat runs; an effect the other way counts as inactive or inconclusive; further: nearly all actives have a fitted effect of over 30% in size; further: potency means the concentration at half of the fitted maximal effect)
Procedure, shortened: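 Cytotoxicity is measured in parallel with the reporter screen: after 16 hr compound exposure at 37C and a 2 hr LiveBLAzer step, CellTiter-Glo is added to the same ER-beta-UAS-bla HEK293T wells and luminescence read after 30 min.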

[5] = qHTS assay to identify small molecule antagonists of the estrogen receptor beta (ER-beta) signaling pathway - cell viability counter screen (AID 1259382; active means well fitted curve in the direction sought with a large enough effect in the repeat runs; an effect the other way counts as inactive or inconclusive; further: nearly all actives have a fitted effect of over 55% in size; further: potency means the concentration at half of the fitted maximal effect)
Procedure, shortened: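 Cytotoxicity counter screen multiplexed with the beta-lactamase antagonist assay: GripTite HEK293T ER-beta-bla cells were treated 16 hr with test chemicals in the presence of 1nM 17-beta-estradiol, and viability was measured by CellTiter-Glo.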

[6] = qHTS assay to identify small molecule agonists or antagonists of the thyroid stimulating hormone receptor (TSHR) signaling pathway - wild type cell line counter screen (AID 1259384); further: potency means the concentration at half of the fitted maximal effect
Procedure, shortened: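 Counter screen in untransfected Hek293: compounds (15-point titration, triplicate) plus phosphodiesterase inhibitor Ro20-1724 added after 18 h plating; 30 min RT. Intracellular cAMP via competitive d2/cryptate immunoassay, 1 h incubation.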

[7] = biological target: Thyrotropin receptor (Homo sapiens) (UniProt P16473); experiment: qHTS assay to identify small molecule antagonists of the thyroid stimulating hormone receptor (TSHR) signaling pathway (AID 1259385); further: nearly all actives have a fitted effect of over 20% in size
Chain of Thyrotropin receptor (Homo sapiens) (P16473 whole entry, looked up): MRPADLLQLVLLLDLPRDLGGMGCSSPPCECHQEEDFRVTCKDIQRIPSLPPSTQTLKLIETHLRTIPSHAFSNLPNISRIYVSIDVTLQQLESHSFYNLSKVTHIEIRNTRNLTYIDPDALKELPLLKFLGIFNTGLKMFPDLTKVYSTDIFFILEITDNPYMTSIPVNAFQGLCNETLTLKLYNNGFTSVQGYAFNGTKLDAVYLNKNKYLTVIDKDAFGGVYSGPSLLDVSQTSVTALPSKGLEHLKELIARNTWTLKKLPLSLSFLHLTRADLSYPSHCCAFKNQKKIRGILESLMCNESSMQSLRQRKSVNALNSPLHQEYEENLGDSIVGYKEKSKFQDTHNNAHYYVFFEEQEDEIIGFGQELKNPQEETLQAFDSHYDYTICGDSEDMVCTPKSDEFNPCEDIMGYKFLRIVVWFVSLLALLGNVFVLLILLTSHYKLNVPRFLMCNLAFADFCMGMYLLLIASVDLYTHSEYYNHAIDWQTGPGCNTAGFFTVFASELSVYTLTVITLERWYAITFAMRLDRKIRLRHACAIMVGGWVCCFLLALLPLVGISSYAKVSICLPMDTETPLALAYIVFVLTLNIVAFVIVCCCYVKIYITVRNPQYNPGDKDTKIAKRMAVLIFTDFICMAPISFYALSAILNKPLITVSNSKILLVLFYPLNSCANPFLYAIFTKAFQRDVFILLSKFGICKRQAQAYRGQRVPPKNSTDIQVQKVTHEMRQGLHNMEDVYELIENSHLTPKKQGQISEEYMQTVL
Procedure, shortened: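 Antagonist mode: compound-treated TSHR-expressing HEK293 cells were stimulated with 1.5 ng/mL TSH (final) in presence of Ro20-1724 for 30 min at RT. HTRF cAMP detection after 1 h; each compound tested at 15 concentrations, triplicate.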

[8] = qHTS assay to identify small molecule agonists of the androgen receptor (AR) signaling pathway in the presence of an antagonist - cell viability counter screen (AID 1259379; active means well fitted curve in the direction sought with a large enough effect in the repeat runs; an effect the other way counts as inactive or inconclusive; further: nearly all actives have a fitted effect of over 25% in size; further: potency means the concentration at half of the fitted maximal effect)
Procedure, shortened: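 Cytotoxicity is assessed by CellTiter-Fluor in MDA-kb2 cells carrying an MMTV-driven luciferase reporter. Cells receive 3.0uM nilutamide plus compounds at 15 concentrations and incubate 16 hr at 37C without CO2 before fluorescence reading.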

[9] = biological target: Androgen receptor (Homo sapiens) (UniProt P10275); experiment: qHTS assay to identify small molecule agonists of the androgen receptor (AR) signaling pathway in the presence of an antagonist (AID 1259381); further: nearly all actives have a fitted effect of over 15% in size
Chain of Androgen receptor (Homo sapiens) (P10275 whole entry, looked up): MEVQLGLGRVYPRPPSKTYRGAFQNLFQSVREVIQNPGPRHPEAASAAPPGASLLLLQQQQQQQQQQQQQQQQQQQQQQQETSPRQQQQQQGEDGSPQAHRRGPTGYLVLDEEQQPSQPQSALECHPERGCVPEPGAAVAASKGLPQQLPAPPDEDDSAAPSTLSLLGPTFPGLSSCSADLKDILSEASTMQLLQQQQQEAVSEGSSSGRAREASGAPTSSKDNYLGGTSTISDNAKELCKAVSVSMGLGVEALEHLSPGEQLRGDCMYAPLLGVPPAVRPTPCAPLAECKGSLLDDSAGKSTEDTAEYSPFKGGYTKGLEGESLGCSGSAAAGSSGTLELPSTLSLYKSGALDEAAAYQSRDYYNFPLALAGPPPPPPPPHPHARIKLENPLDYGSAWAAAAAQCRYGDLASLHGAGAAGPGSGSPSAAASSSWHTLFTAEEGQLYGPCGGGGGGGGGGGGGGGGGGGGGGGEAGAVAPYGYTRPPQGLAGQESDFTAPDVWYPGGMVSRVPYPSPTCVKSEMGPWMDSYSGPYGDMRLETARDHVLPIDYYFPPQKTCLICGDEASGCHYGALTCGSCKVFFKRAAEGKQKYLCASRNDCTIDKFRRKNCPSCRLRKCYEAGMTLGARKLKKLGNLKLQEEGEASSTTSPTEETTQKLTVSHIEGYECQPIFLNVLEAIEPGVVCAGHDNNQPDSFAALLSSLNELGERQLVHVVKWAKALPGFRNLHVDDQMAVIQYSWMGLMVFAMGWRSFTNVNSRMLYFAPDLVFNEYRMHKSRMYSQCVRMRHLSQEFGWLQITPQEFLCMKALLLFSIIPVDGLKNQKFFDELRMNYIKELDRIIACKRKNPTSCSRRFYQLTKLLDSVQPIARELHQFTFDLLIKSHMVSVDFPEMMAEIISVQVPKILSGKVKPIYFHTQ
Procedure, shortened: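 Agonist-mode confirmation screen: human MDA-kb2 cells stably expressing luciferase under an MMTV promoter bearing AR and GR response elements, co-treated with 3.0uM nilutamide (final). Luminescence measured after 16hr compound incubation.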

[10] = biological target: Estrogen receptor (Homo sapiens) (UniProt P03372); experiment: qHTS assay to identify small molecule agonists of the estrogen receptor alpha (ER-alpha) signaling pathway in the presence of an antagonist (AID 1259383); further: top concentration of the series differs between compounds; nearly all actives have a fitted effect of over 15% in size
Chain of Estrogen receptor (Homo sapiens) (P03372 whole entry, looked up): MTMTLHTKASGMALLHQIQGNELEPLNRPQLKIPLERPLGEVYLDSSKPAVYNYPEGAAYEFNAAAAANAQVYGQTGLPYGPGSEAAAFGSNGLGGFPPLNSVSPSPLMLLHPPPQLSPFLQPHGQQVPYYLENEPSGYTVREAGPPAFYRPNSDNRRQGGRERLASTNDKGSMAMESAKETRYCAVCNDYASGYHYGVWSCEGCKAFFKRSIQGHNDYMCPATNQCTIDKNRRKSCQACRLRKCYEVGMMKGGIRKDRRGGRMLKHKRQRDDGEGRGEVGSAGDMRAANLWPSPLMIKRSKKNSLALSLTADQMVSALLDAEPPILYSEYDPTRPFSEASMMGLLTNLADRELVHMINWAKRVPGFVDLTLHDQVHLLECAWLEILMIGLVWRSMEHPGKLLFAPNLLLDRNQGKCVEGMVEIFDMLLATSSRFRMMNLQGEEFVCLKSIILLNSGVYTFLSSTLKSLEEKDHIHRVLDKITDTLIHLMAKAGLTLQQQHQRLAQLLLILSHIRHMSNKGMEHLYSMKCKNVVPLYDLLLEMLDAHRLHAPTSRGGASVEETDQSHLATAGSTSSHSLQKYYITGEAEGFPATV
Procedure, shortened: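 Agonist-mode confirmation in the presence of the ER antagonist ICI-182,780 at 10.0nM final. Breast-derived VM7Luc4E2 reporter cells were exposed to compounds for 22hr, and ERE-driven luciferase was quantified by luminescence.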

Structure (SMILES) | Potency [1] | Potency [2] | Potency [3] | Potency [4] | Potency [5] | Potency [6] | Potency [7] | Potency [8] | Potency [9] | Potency [10]
NC(=O)c1cccnc1 | inactive | inactive | inactive | inactive | inactive | inactive | inactive | – | – | –
O=c1[nH]cc(F)c(=O)[nH]1 | inactive | inactive | inactive | 10.1 µM (active) and 12.5 µM (active) and inactive | 14.2 µM (active) and inactive | inactive | inactive | inactive | – | –
CC1(C)O[C@@H]2C[C@H]3[C@@H]4CCC5=CC(=O)C=C[C@]5(C)[C@@]4(F)[C@@H](O)C[C@]3(C)[C@]2(C(=O)CO)O1 | inactive | inactive | inactive | inactive | inactive | – | – | inactive | – | –
O=S1(=O)OC(c2ccc(O)cc2)(c2ccc(O)cc2)c2ccccc21 | 27.3 µM (active) and inactive | inactive | inactive | – | inactive | – | – | 30.6 µM (active) and 19.3 µM (active) and 10.6 µM (active) | – | –
Cc1c(C(=O)O)c(O)cc2c1C(=O)c1c(O)c([C@@H]3O[C@H](CO)[C@@H](O)[C@H](O)[C@H]3O)c(O)c(O)c1C2=O | inactive | inactive | inactive | – | inactive | – | – | 18.9 µM (active) and 15.4 µM (active) | – | –
Nc1c(N=Nc2ccc(-c3ccc(N=Nc4cc(S(=O)(=O)O)c5ccccc5c4N)cc3)cc2)cc(S(=O)(=O)O)c2ccccc12 | inactive | inactive | – | – | inactive | – | – | 24.3 µM (active) | – | –
Nc1ccc(S(N)(=O)=O)cc1 | inactive | inactive | inactive | inactive | inactive | inactive | inactive | inactive | – | –
CCN(CC)C(=O)c1cccc(C)c1 | inactive | inactive | inactive | – | inactive | inactive | inactive | inactive | – | –
CCCCCCCC(=O)OCC(COC(=O)CCCCCCC)OC(=O)CCCCCCC | inactive | inactive | inactive | – | inactive | inactive | inactive | – | – | –
NC1CCCCC1 | inactive | 2.75 µM (active) and inactive | inactive | – | inactive | inactive | inactive | – | – | –
CCc1nc(N)nc(N)c1-c1ccc(Cl)cc1 | 17.5 µM (active) and 27.3 µM (active) | inactive | – | – | inactive | – | – | – | – | –
O=CC(=O)c1ccccc1 | inactive | inactive | inactive | – | inactive | inactive | – | – | – | –
Cc1cn([C@H]2C=C[C@@H](CO)O2)c(=O)[nH]c1=O | inactive | inactive | inactive | – | inactive | inactive | inactive | – | – | –
CCCCOC(=O)c1ccc(O)cc1 | inactive | inactive | 19.3 µM (active) | inactive | inactive | inactive | inactive | – | inactive | –
OC[C@H]1O[C@H](O[C@]2(CCl)O[C@H](CCl)[C@@H](O)[C@@H]2O)[C@H](O)[C@@H](O)[C@H]1Cl | inactive | inactive | inactive | – | inactive | inactive | inactive | inactive | – | –
CCCCCCCCCCCCCCCC[N+](C)(C)Cc1ccccc1 | 1.78 µM (active) and 6.98 µM (active) and 150 nM (active) | inactive | – | 14.1 µM (active) and 22.1 µM (active) and 11.9 µM (active) | 35.5 µM (active) and 17.5 µM (active) and 10.6 µM (active) | – | – | – | – | –
C/C=C/C=C/C(=O)O | inactive | inactive | inactive | – | inactive | inactive | inactive | – | – | –
CCOc1ccc(NC(C)=O)cc1 | inactive | inactive | inactive | inactive | inactive | inactive | inactive | – | inactive | –
CC(C)NCC(O)c1ccc(O)c(O)c1 (stereo unspecified) | inactive | inactive | inactive | – | inactive | 4.98 nM (active) and 5.87 nM (active) and 5.7 nM (active) | inactive | inactive | – | –

Structure (SMILES) | Potency [1] | Potency [2] | Potency [3] | Potency [4] | Potency [5] | Potency [6] | Potency [7] | Potency [8] | Potency [9] | Potency [10]
CC(C)C(=O)Nc1ccc([N+](=O)[O-])c(C(F)(F)F)c1 | 17.7 µM (active) | inactive | 54.5 µM (active) and inactive | – | inactive | inactive | inactive | – | – | –
C=C(C)C(=O)OCC(C)O (stereo unspecified) | inactive | inactive | inactive | – | inactive | inactive | inactive | inactive | – | –
O=C(O)CC(O)C(=O)O (stereo unspecified) | inactive | inactive | inactive | inactive | inactive | inactive | inactive | inactive | – | –
NS(=O)(=O)c1cc2c(cc1Cl)NCNS2(=O)=O | inactive | inactive | inactive | – | inactive | inactive | inactive | inactive | – | –
NS(=O)(=O)O | inactive | inactive | inactive | inactive | inactive | – | – | – | – | –
COc1ccc(C(Cl)=C(c2ccc(OC)cc2)c2ccc(OC)cc2)cc1 | inactive | inactive | 433 nM (active) and 668 nM (active) | inactive | inactive | – | – | inactive | – | –
Nc1c2c(nc3ccccc13)CCCC2 | 8.63 µM (active) and 13.7 µM (active) | inactive | inactive | inactive | inactive | inactive | inactive | inactive | – | –
CN(C)CCOC(c1ccccc1)c1ccccc1 | inactive | inactive | inactive | inactive | inactive | inactive | inactive | inactive | inactive | –
CN(C)CCOC(C)(c1ccccc1)c1ccccn1 (stereo unspecified) | inactive | inactive | inactive | – | inactive | inactive | inactive | inactive | – | –
CNNCc1ccc(C(=O)NC(C)C)cc1 | inactive | inactive | inactive | inactive | inactive | inactive | inactive | inactive | – | –
O=C(O)c1ccccc1 | inactive | – | – | – | inactive | inactive | inactive | inactive | – | –
CCCCC(CC)C(=O)O (stereo unspecified) | inactive | – | – | – | inactive | inactive | inactive | inactive | – | –
C[C@](N)(Cc1ccc(O)c(O)c1)C(=O)O | inactive | – | – | inactive | inactive | – | – | inactive | – | –
CCOC(N)=O | inactive | – | – | inactive | inactive | inactive | inactive | – | – | inactive
CCN(Cc1c(F)cccc1Cl)c1c([N+](=O)[O-])cc(C(F)(F)F)cc1[N+](=O)[O-] | inactive | – | – | – | 43.3 µM (active) | – | – | inactive | – | –
CN(N=O)C(=O)N[C@@H]1[C@@H](O)[C@H](O)[C@@H](CO)O[C@@H]1O | inactive | – | – | – | inactive | inactive | inactive | inactive | – | inactive
CN1CCc2cccc3c2[C@H]1Cc1ccc(O)c(O)c1-3 | 2.87 µM (active) and 18.8 µM (active) | – | – | – | 30.9 µM (active) and 20.4 µM (active) and inactive | inactive | inactive | 55 µM (active) and 22.8 µM (active) and 26.6 µM (active) | – | –
CN1CCC[C@H]1c1cccnc1 | inactive | – | – | inactive | inactive | – | – | inactive | – | –
F[B-](F)(F)F | inactive | – | – | inactive and 62 µM (active) | inactive | inactive | inactive | inactive | – | –
